From PubChem BioAssay AID434973 (Sanford-Burnham Center for Chemical Genomics, 2010) come the findings set out here.

Hit rate of the full screen: of about 330,000 compounds, about 4,900 (1.5%) were called active.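 The calls were made as follows: active = inhibition above about 50% at the single test dose (limit read from the data); inactive = the rest.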 The sample as a whole holds a higher share of actives than the screen did.

The target in the test is Sentrin-specific protease 7 (Homo sapiens) (UniProt Q9BQF6). Put plainly: SENP7 protease inhibitors, primary screen, biochemical, luminescence, uHTS (AID 434973).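 Also: plate controls were DMSO with enzyme for no effect and no enzyme buffer wells for full effect.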 Conditions: recombinant SENP7, Z-RLRGG-aminoluciferin luminescence, 40 min; at 5 µM; stronger effect = higher value.
Regarding `CCC(C(=O)NC1CCCC1)N(C(=O)c1snc(C(N)=O)c1N)c1ccc2c(c1)OCCO2` (configuration not stated), the inhibition (usually the change of the read-out against control, counted positive when it falls) was 5.07% (inactive). For `Cn1c(NC(=O)c2ccccc2)nc2ccccc21`, the inhibition is 77.2% (active). Then `O=C1CN(C(=O)COC(=O)/C=C/c2ccc(F)cc2)c2ccccc2N1`, with -6.02% (inactive); and `Cc1ccc(C)c(N2C(=O)CS/C2=N\NC(=O)c2ccccc2Cl)c1`, with -12.9% (inactive). In the case of `CCOc1ccc(C(=O)Nc2cccc(-c3ccc4nncn4n3)c2)cc1`, the inhibition is -7.35% (inactive). For `CC(Oc1ccc(F)cc1F)C(=O)/C=C/N(C)C` (configuration not stated) the value was 11.5% (inactive). Consider `COc1ccc(NC(=O)C2COc3ccccc3O2)cc1` (configuration not stated), for which the inhibition was -20.8% (inactive). For `CC(=O)N1CCN(S(=O)(=O)c2c(F)cc(F)c(Cl)c2F)CC1`, the inhibition was 2.44% (inactive).

In the case of `Cc1cc(C)c(OCC(=O)N(Cc2cccs2)C2CCS(=O)(=O)C2)c(C)c1` (configuration not stated), the inhibition is 0.829% (inactive).

As to `Cn1nccc1NS(=O)(=O)c1ccc(F)cc1`, the inhibition was 4.62% (inactive). As for `COc1ccccc1-c1nnc(-c2ccc(F)cc2)o1`, the inhibition was 50.3% (active).

Take `COc1ccc2nc(NC(=O)[C@@H]3CCCN3C(=O)c3cccs3)sc2c1`: the inhibition was -10% (inactive). Then `Cn1c(N)c(C(=O)COC(=O)C23CC4CC(CC(C4)C2)C3)c(=O)n(C)c1=O`, with -1.02% (inactive); and `CC1CCCC(NC(=O)c2cc(-c3ccncc3)nc3ccccc23)C1C` (configuration not stated), with -16.1% (inactive); and `Clc1ccc(Nc2ccc3ccccc3n2)cc1`, with 89.6% (active). For `O=[N+]([O-])c1c(NCCO)cc(Sc2nc3ccccc3s2)c2nonc12`, the inhibition is 79.2% (active). Turning to `Cc1ccccc1N1CC(c2nc3ccccc3[nH]2)CC1=O` (configuration not stated), the inhibition was 4.87% (inactive). Consider `CN(C)c1nnnn1-c1ccc(Cl)cc1`, for which the inhibition is -4.93% (inactive). In the case of `COc1ccc(CCNC(=O)C(=O)NCC2OCCN2S(=O)(=O)c2ccc(OC)c(C)c2)cc1` (configuration not stated), the inhibition was 2.59% (inactive). For `Clc1ccc2nc(CSc3ccccc3)cn2c1` the value was 66.1% (active); for `O=C(CN1C(=O)NC2(CCCC2)C1=O)OCCOc1ccc(F)cc1`, 2.48% (inactive); for `Cc1ccc(-c2cc(N)on2)cc1`, -4.29% (inactive).

Consider `CCn1cc(C(=O)NCCCN2CCCCCC2)c(=O)c2cc(S(=O)(=O)N3CCc4ccccc4C3)ccc21`, for which the inhibition was 7.21% (inactive).

`O=C(Nc1ccc2oc(-c3ccc4ccccc4c3)nc2c1)c1cccs1`: the inhibition was -22.1% (inactive). Regarding `CC[C@]1(C(=O)OC)[C@H]2C(=O)N(C)C(=O)[C@H]2[C@H]2CN(C)C(=NCc3ccccc3)N21`, the inhibition is 0.164% (inactive).

On to `Cc1ccc(C2(C)NC(=O)N(CC(=O)Nc3ccccc3C(=O)N3CCCCC3)C2=O)cc1` (configuration not stated), for which the inhibition was 12.4% (inactive). For `Cc1cccc(NC(=O)CSCC(=O)Nc2nnc(C3CC3)s2)c1`, the inhibition is 4.12% (inactive). For the compound `O=C(Nc1ccc2c(c1)CCC2)c1ccc(Br)s1`, the inhibition is 69.4% (active).

In the case of `Cc1ccc(-n2cc3ccc([N+](=O)[O-])cc3n2)cc1`, the inhibition was 87.9% (active). With `O=C(Nc1ncccc1O)c1ccc(C(=O)c2ccccc2)cc1`, the inhibition is -3.01% (inactive). For the compound `COc1ccc(-c2csc(Nc3ccccn3)n2)cc1`, the inhibition was 86.2% (active). Turning to `CCOc1cc(/C=N/NC(=O)c2cc(-c3ccccc3)nc3ccccc23)ccc1O`, the inhibition was -1.26% (inactive). `Cc1ccc2[nH]cc(CCNC(=O)C3CCCCC3)c2c1`: the inhibition was 5.37% (inactive). On to `CCCCN(C(=O)C1=NN(c2cc(C)ccc2C)C(=O)CC1)c1c(N)n(CCC)c(=O)[nH]c1=O`, for which the inhibition is 1.8% (inactive).

As for `COc1ccc([N+](=O)[O-])cc1NC(=O)c1ccc(N(Cc2ccccc2C)S(C)(=O)=O)cc1`, the inhibition is 2.86% (inactive).

On to `CC(=O)c1sc(NC(=O)CCN2C(=O)C3CC=CCC3C2=O)nc1-c1ccccc1` (configuration not stated), for which the inhibition was 0.528% (inactive).

As for `CCc1ccc(Oc2coc3cc(O)ccc3c2=O)cc1`, the inhibition was -2.69% (inactive).

For `CCCCC/C=C/C1=CC(=O)C[C@H](c2ccc(Cl)cc2)C1`, the inhibition was 2.82% (inactive).

Take `COc1ccc(CC(=O)N2N=C(C)CC2(O)C(F)(F)F)cc1` (configuration not stated): the inhibition was -2.12% (inactive).

Turning to `Cc1nc(NC(=O)c2ccc3c(c2)OCCO3)ccc1Br`, the inhibition was 87.2% (active). In the case of `Cn1c(CCN2CCCCCC2)nc2cc(NC(=O)Nc3ccccc3)ccc21`, the inhibition is 10% (inactive). Then `O=C(N[C@@H](Cc1ccccc1)C(=O)OCc1ccccc1)c1nc[nH]c1C(=O)N[C@@H](Cc1ccccc1)C(=O)OCc1ccccc1`, with 4.7% (inactive). Consider `O=C(Nc1ccc(O)cc1)c1ccc(NC(=O)c2ccco2)cc1`, for which the inhibition was -10.1% (inactive).

As to `COc1ccc(Br)cc1C(=O)NC(=S)Nc1cc(-c2nc3ccccc3[nH]2)ccc1C`, the inhibition was 2.43% (inactive).

As for `COc1ccc(-c2cn3ccc(C)cc3n2)cc1`, the inhibition is 98.1% (active). Then `CN(Cc1ccccc1)C(=O)c1cccc(C(=O)N(C)Cc2ccccc2)c1`, with 0.789% (inactive); and `COCOc1cc(O)c(C(=O)/C=C/c2ccc(OCOC)c(OCOC)c2)c(OCOC)c1`, with 6.61% (inactive); and `Cc1ccn(C(CC(=O)c2ccc(Br)cc2)C(=O)O)n1` (configuration not stated), with 4.97% (inactive). Turning to `Cc1ccnc(NC(=O)c2ccoc2C)c1`, the inhibition was 71.9% (active). Regarding `COc1cc(C#Cc2ccc3cc(CCCO)oc(=O)c3c2)cc(OC)c1`, the inhibition was 79.7% (active). With `COC(=O)c1cccc(-n2[nH]nnc2=S)c1`, the inhibition was 8.95% (inactive). Take `Cc1ccc(OCC(=O)N2CCN(S(=O)(=O)c3ccc(Cl)s3)CC2)cc1C`: the inhibition is 8.22% (inactive).

In the case of `N#Cc1ccc(OCc2nnc(-c3ccc([N+](=O)[O-])cc3)o2)cc1`, the inhibition is -0.787% (inactive). As for `Cc1cc(NC(=O)c2ccc(F)cc2)ccc1NC(=O)c1ccco1`, the inhibition was 64.1% (active). For `CCCC(CNC(=O)COC(=O)C1=NNC(=O)CC1)c1ccc(Cl)cc1Cl` (configuration not stated) the value was -4.17% (inactive); for `COc1cccc(C(=O)Nc2nnc(S(=O)(=O)N(C)c3ccccc3)s2)c1`, 2.47% (inactive).

As for `O=C(N/N=C/c1ccc([N+](=O)[O-])cc1)C(=O)N1CCCC1`, the inhibition was -3.45% (inactive). `CC(=C/c1ccccc1)/C=N/NC(=O)c1cc(C)oc1C`: the inhibition is 73% (active). As for `COc1cc(C(=O)OCC(=O)NC23CC4CC(CC(C4)C2)C3)cc(OC)c1OC`, the inhibition was 7.88% (inactive). As to `CC(=O)Oc1ccc(-c2nc3c(C)cccc3c(=O)o2)cc1`, the inhibition was -7.63% (inactive). With `O=C(Nc1nnc(C2CC2)s1)c1cc(Cl)sc1Cl`, the inhibition is 5.7% (inactive).

With `CC(C)Oc1ccc(Oc2ccc(C(F)(F)F)cn2)cc1`, the inhibition is -3.04% (inactive).

Take `CCN(CC)C(=O)Cn1cc(S(=O)(=O)CC(=O)NCc2ccc3c(c2)OCO3)c2ccccc21`: the inhibition is -2.79% (inactive). For `COc1cc(SC)ccc1C(=O)NNC(=O)C1COc2ccccc2O1` (configuration not stated) the value was 5.69% (inactive). For `COc1ccc(C(=O)NC2=NCCS2)c(OC)c1` the value was 24.6% (inactive); for `CC(C)(C)NC(=O)NCc1ccco1`, -4.67% (inactive); for `O=C(COc1cccc(Cl)c1)NCc1ccccc1`, -0.414% (inactive). With `COCc1nnc(NC(=O)c2ccc3c(c2)OCO3)s1`, the inhibition is 12.1% (inactive). For `CN1CCN(CCNC(=O)Nc2ccccc2[N+](=O)[O-])CC1`, the inhibition was -10.6% (inactive). With `COC(=O)c1ccc(S(=O)(=O)N(CCO)Cc2ccccc2)n1C`, the inhibition was 1.52% (inactive). For `CN1C(=O)/C(=N/OC(=O)c2ccccc2Br)c2ccccc21` the value was 4.98% (inactive); for `Cc1noc(C)c1/C=N/Nc1ccc2ccccc2n1`, 52.5% (active); for `CSc1nsc(NC(=O)Nc2ccccc2)n1`, 34.9% (inactive). Then `O=C(CCS(=O)(=O)c1ccccc1Cl)Nc1ccc(S(=O)(=O)Nc2ncccn2)cc1`, with 5.16% (inactive); and `O=[N+]([O-])c1ccc(N/N=C2/CCCCC2c2ccccn2)c([N+](=O)[O-])c1` (configuration not stated), with -1.83% (inactive). For `CSCCC1NC2(C(=O)Nc3ccc(Cl)cc32)[C@@H]2C(=O)N(C3CCCC3)C(=O)[C@H]12` (some centres not stated) the value was 10.2% (inactive); for `CNC(=O)c1c(NC(NC(=O)c2ccco2)C(=O)c2ccc(Cl)cc2)sc2c1CCCC2` (configuration not stated), 3.25% (inactive). In the case of `Cc1cc(=O)n2[nH]c(-c3cccc(Cl)c3)cc2n1`, the inhibition is 1.33% (inactive). With `CCOc1ccc(S(=O)(=O)Nc2nc3cc(OC)ccc3s2)cc1`, the inhibition was 6.2% (inactive). For the compound `Cc1ccc(/C=N/NC(=O)c2cc3ccccc3cc2O)o1`, the inhibition was 19% (inactive). For `CC(C)(C)SCCNC(=O)c1cccc([N+](=O)[O-])c1` the value was 0.866% (inactive); for `O=C(CSC(=S)N1CCOCC1)c1ccccc1`, 62.7% (active); for `CC1CCN(S(=O)(=O)c2ccc(S(=O)(=O)NCc3ccco3)cc2)CC1`, -4.7% (inactive).

`O=C(COc1nc2ccccc2nc1N1CCOCC1)NCC(F)(F)F`: the inhibition is -5.55% (inactive). On to `COC(=O)c1sc(NC(=S)NC(=O)c2ccc(C)cc2)nc1C`, for which the inhibition was 9.77% (inactive).

Regarding `O=C(COC(=O)c1ccco1)Nc1ccc(Cl)cn1`, the inhibition is 4.97% (inactive).

Consider `Cc1occc1C(=O)Nc1cccc(Cn2cccn2)c1`, for which the inhibition is 8.79% (inactive).

As for `COc1cccc(COC(=O)C2CCN(S(=O)(=O)c3ccc(Cl)cc3)CC2)c1OC`, the inhibition was 11.2% (inactive). With `CCO[C@@H]1OC(C(=O)NC2CC2)=C[C@H](C)[C@H]1CCCO`, the inhibition was 6.12% (inactive). Take `Cc1ccc(OC(=O)c2cc3ccccc3o2)cc1`: the inhibition is 80.7% (active).

`COc1ccc(C(CNCC(=O)Nc2ccccc2F)N(C)C)cc1` (configuration not stated): the inhibition is 2.72% (inactive). `CS(=O)(=O)N1CCCC(C(=O)N2CCOCC2)C1` (configuration not stated): the inhibition was -2.39% (inactive).

With `COc1ccc2[nH]c(C(=O)Nc3ccccc3Cl)cc2c1`, the inhibition was 6.38% (inactive). For the compound `Cc1ccc(NC(=O)c2ccccn2)cc1S(=O)(=O)N1CCOCC1`, the inhibition was -1.52% (inactive). With `CCc1ccc(C(=O)COC(=O)c2ccco2)cc1`, the inhibition was 68.9% (active). As for `Cc1cccc(NC(=O)c2cccnc2Cl)n1`, the inhibition was 5.58% (inactive). For the compound `CCNC(=S)N1CCC(c2nc3cc(C)c(C)cc3[nH]2)CC1`, the inhibition was 1.02% (inactive).
